Data published in PubChem BioAssay (Tox21).
Results filed as inconclusive are left out. Calls of active or inactive are those of the source. Unless noted, the call rests on the fitted dose curve; in most records, active means well fitted curve in the direction sought with a large enough effect in the repeat runs; inconclusive means weak or mixed curves; inactive means no such curve, though single readings can be large; an effect the other way counts as inactive or inconclusive.

Experiments:
[1] = qHTS RealTime-Glo MT Cell Viability Assay in HEK293 cells - 0 hour (AID 1224880); further: top concentration of the series differs between compounds; nearly all actives have a fitted effect of over 45% in size
Summary of the method: (§1)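 600 cells/well were plated with the nonlytic NanoLuc/prosubstrate reagent, pre-incubated 5 h, then given 23 nL of compound in DMSO. Incubation at 37 C for 40 h, with luminescence from viable-cell-reduced substrate read repeatedly from 0 h.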

[2] = A CellTox Green Cytotoxicity Assay to monitor cytotoxicity in HEK293 cells - 32 hour (AID 1224881); further: nearly all actives have a fitted effect of over 40% in size
Summary of the method: (§2)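 HEK293 cells, 600/well, were preincubated 5 hours and then exposed to compounds at 37 C for up to 40 hours. A cell-impermeant cyanine dye staining dead-cell DNA was read by fluorescence at 0, 8, 16, 24, 32 and 40 h time points.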

[3] = A CellTox Green Cytotoxicity Assay to monitor cytotoxicity in HepG2 cells - 32 hour (AID 1224883); further: nearly all actives have a fitted effect of over 50% in size
Summary of the method: (§3)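 HepG2 cells, 600/well, preincubated 5 h with CellTox Green dye, then exposed to Tox21 compounds in DMSO at 37 C for up to 40 h. Dead-cell DNA fluorescence read at the indicated time point.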

[4] = qHTS RealTime-Glo MT Cell Viability Assay in HepG2 cells - 16 hour (AID 1224885); further: nearly all actives have a fitted effect of over 50% in size
Summary of the method: (§4)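 Real-time, nonlytic viability: 600 HepG2 cells/well mixed with NanoLuc enzyme plus prosubstrate; 5 h settle, compound (DMSO) added by pintool; luminescence monitored over 40 h at 37 C.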

[5] = qHTS RealTime-Glo MT Cell Viability Assay in HEK293 cells - 24 hour (AID 1224886); further: top concentration of the series differs between compounds; nearly all actives have a fitted effect of over 50% in size
Summary of the method: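 Cells + reagent dispensed (600 cells/well, HEK293) → 5 h at 37 C/5% CO2 → 23 nL compound in DMSO pinned → 40 h at 37 C → luminescence read at 0, 8, 16, 24, 32, 40 h.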

[6] = qHTS RealTime-Glo MT Cell Viability Assay in HEK293 cells - 8 hour (AID 1224887); further: top concentration of the series differs between compounds; nearly all actives have a fitted effect of over 50% in size
Summary of the method: as §1

[7] = A CellTox Green Cytotoxicity Assay to monitor cytotoxicity in HEK293 cells - 16 hour (AID 1224888); further: nearly all actives have a fitted effect of over 35% in size
Summary of the method: as §2

[8] = qHTS RealTime-Glo MT Cell Viability Assay in HepG2 cells - 0 hour (AID 1224889); further: nearly all actives have a fitted effect of over 50% in size
Summary of the method: as §4

[9] = A CellTox Green Cytotoxicity Assay to monitor cytotoxicity in HepG2 cells - 8 hour (AID 1224890); further: nearly all actives have a fitted effect of over 45% in size
Summary of the method: as §3

[10] = qHTS assay to identify small molecule antagonists of the estrogen receptor alpha (ER-alpha) signaling pathway using the BG1 cell line in the presence of 0.1 nM 17-beta-estradiol - cell viability counter screen (AID 1259241); further: nearly all actives have a fitted effect of over 40% in size
Summary of the method: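 Following 5 days in phenol red-free medium with charcoal-stripped serum, VM7Luc4E2 cells received test compounds alongside 0.1 nM 17beta-estradiol (final) at 37C for 22 hr. Live cells were then quantified via protease-substrate fluorescence.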

[11] = qHTS assay to identify small molecule antagonists of the androgen receptor (AR) signaling pathway using the MDA cell line in the presence of 0.5 nM R1881 - cell viability counter screen (AID 1259242); further: nearly all actives have a fitted effect of over 45% in size
Summary of the method: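 MDA-kb2 cells (MMTV-luciferase, AR/GR responsive) were treated with compounds plus 0.5 nM R1881 (final) for 16 hr at 37C, 0% CO2. Viability was then read in the same wells as live-cell protease fluorescence (CellTiter-Fluor, 30 min).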

[12] = molecular target: Estrogen receptor (Homo sapiens) (UniProt P03372); experiment: qHTS assay to identify small molecule antagonists of the estrogen receptor alpha (ER-alpha) signaling pathway using the BG1 cell line in the presence of 0.1 nM 17-beta-estradiol (AID 1259244); further: nearly all actives have a fitted effect of over 50% in size
Sequence of Estrogen receptor (Homo sapiens) (P03372 whole entry, looked up): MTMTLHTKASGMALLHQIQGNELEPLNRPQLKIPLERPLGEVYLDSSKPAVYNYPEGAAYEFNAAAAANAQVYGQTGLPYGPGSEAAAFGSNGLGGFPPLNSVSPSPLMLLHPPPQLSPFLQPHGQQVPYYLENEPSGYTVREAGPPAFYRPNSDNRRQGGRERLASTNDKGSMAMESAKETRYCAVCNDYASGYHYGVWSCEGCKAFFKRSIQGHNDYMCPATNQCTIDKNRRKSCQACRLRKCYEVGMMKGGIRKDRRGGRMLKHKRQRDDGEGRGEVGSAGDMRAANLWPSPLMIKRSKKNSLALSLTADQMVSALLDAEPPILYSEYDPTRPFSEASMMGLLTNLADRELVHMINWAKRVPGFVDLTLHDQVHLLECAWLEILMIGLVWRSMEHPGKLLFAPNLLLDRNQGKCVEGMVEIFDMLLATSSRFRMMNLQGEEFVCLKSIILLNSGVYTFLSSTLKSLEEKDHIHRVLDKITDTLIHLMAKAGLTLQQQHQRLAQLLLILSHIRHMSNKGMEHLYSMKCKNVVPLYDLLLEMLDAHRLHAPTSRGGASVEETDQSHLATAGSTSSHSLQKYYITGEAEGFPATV
Summary of the method: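 VM7Luc4E2 cells (endogenous full-length ER-alpha, 4×ERE-luciferase), kept 5 days in phenol red-free, charcoal-stripped FBS medium; 4,000 cells/well. Compounds added with 0.1 nM (final) 17beta-estradiol, 22 hr at 37C; luminescence read with ONE-Glo after 30 min.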

[13] = qHTS assay to identify small molecule HDAC inhibitors (AID 1259364); further: top concentration of the series differs between compounds; nearly all actives have a fitted effect of over 45% in size
Summary of the method: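 Wild-type HCT-116 cells, plated overnight at 37 C, exposed to compounds 2 hr at 37 C; luminogenic HDAC-Glo substrate then added 30 min at room temperature. Luminescence reports relative endogenous class I/II HDAC activity.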

[14] = qHTS assay to identify small molecule HDAC inhibitors - cell viability counter screen (AID 1259365)
Summary of the method: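 HCT-116 wild-type, overnight attachment; 2hr drug exposure, 37C; CellTiter-Glo luminescent ATP readout after 30min RT.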

[15] = qHTS assay to identify small molecule agonists of the sonic hedgehog signaling (Shh) pathway - cell viability counter screen (AID 1259366); further: nearly all actives have a fitted effect of over 50% in size
Summary of the method: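 Compounds in DMSO were pin-transferred onto 3T3 Gli1-Luc cells that had settled 4hr; plates then stood 24hr at 37C and 5% CO2. One hour before the end, CellTiter-Fluor was added and fluorescence recorded.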

[16] = qHTS assay to identify small molecule antagonists of the sonic hedgehog signaling (Shh) pathway - cell viability counter screen (AID 1259367); further: nearly all actives have a fitted effect of over 55% in size
Summary of the method: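 Using CellTiter-Fluor, viability of Gli1-Luc reporter 3T3 cells is read by fluorescence in the wells used for the Shh luciferase assay. Treatment lasts 23 hr with conditioned medium, then reagent 1 hr at 37C.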

[17] = A CellTox Green Cytotoxicity Assay to monitor cytotoxicity in HEK293 cells - 8 hour (AID 1224884); further: nearly all actives have a fitted effect of over 35% in size
Summary of the method: as §2

[18] = qHTS assay to identify small molecule phospholipidosis (PLD) inducers (AID 1259344; active means well fitted curve in the direction sought with a large enough effect; an effect the other way counts as inactive or inconclusive)
Summary of the method: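 Fluorescent phospholipid staining (LipidTOX Red) measured by automated microscopy in fixed HepG2 cells after 24 h treatment; nuclei counterstained with Hoechst 33342; amiodarone as reference inducer.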

[19] = A CellTox Green Cytotoxicity Assay to monitor cytotoxicity in HepG2 cells - 0 hour (AID 1224882); further: nearly all actives have a fitted effect of over 35% in size
Summary of the method: as §3

[20] = molecular target: Androgen receptor (Homo sapiens) (UniProt P10275); experiment: qHTS assay to identify small molecule antagonists of the androgen receptor (AR) signaling pathway using the MDA cell line in the presence of 0.5 nM R1881 (AID 1259243); further: nearly all actives have a fitted effect of over 50% in size
Sequence of Androgen receptor (Homo sapiens) (P10275 whole entry, looked up): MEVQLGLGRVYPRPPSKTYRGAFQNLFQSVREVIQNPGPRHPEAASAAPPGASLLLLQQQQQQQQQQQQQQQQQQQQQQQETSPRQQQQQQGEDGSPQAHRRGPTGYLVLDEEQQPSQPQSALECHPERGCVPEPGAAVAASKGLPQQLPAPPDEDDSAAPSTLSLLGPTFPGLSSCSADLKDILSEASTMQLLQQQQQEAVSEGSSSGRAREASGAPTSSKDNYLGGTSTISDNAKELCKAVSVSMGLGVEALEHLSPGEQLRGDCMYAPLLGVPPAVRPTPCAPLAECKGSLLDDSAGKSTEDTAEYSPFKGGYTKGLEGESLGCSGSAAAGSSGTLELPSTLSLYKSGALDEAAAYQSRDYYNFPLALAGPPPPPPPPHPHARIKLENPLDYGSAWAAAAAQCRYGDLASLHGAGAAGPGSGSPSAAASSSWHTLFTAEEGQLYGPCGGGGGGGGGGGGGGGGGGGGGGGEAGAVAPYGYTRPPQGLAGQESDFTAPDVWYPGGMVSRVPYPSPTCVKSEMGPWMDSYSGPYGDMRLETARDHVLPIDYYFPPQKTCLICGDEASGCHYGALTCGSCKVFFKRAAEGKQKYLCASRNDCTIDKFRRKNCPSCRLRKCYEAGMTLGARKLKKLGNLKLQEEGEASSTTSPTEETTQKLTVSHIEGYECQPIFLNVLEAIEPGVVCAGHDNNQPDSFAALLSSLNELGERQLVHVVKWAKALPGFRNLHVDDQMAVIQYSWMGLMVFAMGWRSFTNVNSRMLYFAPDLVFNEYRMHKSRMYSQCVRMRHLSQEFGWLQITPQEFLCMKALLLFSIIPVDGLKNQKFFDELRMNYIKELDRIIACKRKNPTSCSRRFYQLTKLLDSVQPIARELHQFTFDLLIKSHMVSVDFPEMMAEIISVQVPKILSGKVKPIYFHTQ
Summary of the method: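 MDA-kb2 cells (MMTV-luciferase, responsive to AR and GR) at 3,000/well, rested 5 h at 37C, 0% CO2, then given compounds plus 0.5 nM R1881 (final) for 16 hr. Luciferase read with ONE-Glo after 30 min at room temperature.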

Measured: Potency

C=C1CC/C=C(\C)CC[C@@H]2[C@@H]1CC2(C)C
not listed: [17] | [18] | [19] | [20]
inactive: all other assays above

COc1ccc(C2CNC(=O)C2)cc1OC1CCCC1 (centres undefined)
not listed: [11] | [12] | [19] | [20]
inactive: all other assays above

CC(C)NCC(O)COc1ccc(COCCOC(C)C)cc1 (centres undefined)
not listed: [1] | [16]
inactive: all other assays above

N[C@@H](CCC(=O)Nc1ccc([N+](=O)[O-])cc1)C(=O)O
not listed: [11] | [18] | [19]
inactive: all other assays above

CC(C)C(=O)OCCc1ccccc1
not listed: [2] | [3] | [16] | [18] | [20]
inactive: all other assays above

CC(S)C(=O)NCC(=O)O (centres undefined)
not listed: [1] | [2] | [7] | [11] | [12] | [17] | [19]
inactive: all other assays above

O=C1c2cccc3c2[C@H](CCC3)CN1[C@@H]1CN2CCC1CC2
not listed: [1] | [3] | [5] | [11] | [15] | [17] | [20]
inactive: all other assays above

O=C(CS(=O)Cc1ccco1)NC/C=C\COc1cc(CN2CCCCC2)ccn1 (centres undefined)
not listed: [1] | [3] | [17] | [20]
inactive: all other assays above

CC(C)C(=O)OCc1cccc(OC(=O)[C@@H]2N3C(=O)[C@@H](NC(=O)Cc4ccccc4)[C@H]3SC2(C)C)c1
not listed: [1] | [14] | [18]
inactive: all other assays above

O=C1O[C@@H]2[C@@H](O)[C@H](O)O[C@@H]2[C@H]1O
not listed: [1] | [20]
inactive: all other assays above
